Experimental data taken from PubChem BioAssay (NCI).
About 83,000 compounds went through this panel and 20% of them were active in at least one assay; those are over-represented in the sample as a whole.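 Step 1: grow cells in 96-well plates. Step 2: add test compound at a single concentration. Step 3: incubate 48 h. Step 4: record percent growth.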 Values without a mark were called inactive. Activity calls are given as the source filed them. How the source made its calls: active means growth percent below 10; inactive means the rest.

Key:
Assay in all cases: NCI-60 one-dose screen, 48 h (100 = growth as untreated, 0 = no growth, -100 = all killed)
Details in all cases: 10 µM unless noted
HCT-15 colon = test system: HCT-15 colon
HT29 colon = test system: HT29 colon
SNB-75 CNS = test system: SNB-75 CNS
SNB-19 CNS = test system: SNB-19 CNS
U251 CNS = test system: U251 CNS
PC-3 prostate = test system: PC-3 prostate
SK-MEL-5 melanoma = test system: SK-MEL-5 melanoma
UACC-62 melanoma = test system: UACC-62 melanoma
LOX IMVI melanoma = test system: LOX IMVI melanoma
SK-MEL-28 melanoma = test system: SK-MEL-28 melanoma

Structure (SMILES)	growth (HCT-15 colon)	growth (HT29 colon)	growth (SNB-75 CNS)	growth (SNB-19 CNS)	growth (U251 CNS)	growth (PC-3 prostate)	growth (SK-MEL-5 melanoma)	growth (UACC-62 melanoma)	growth (LOX IMVI melanoma)	growth (SK-MEL-28 melanoma)
CC1=C(CCCOC(=O)[C@H](N)CC(C)C)C2=C(C)C3(CC3)[C@@](C)(O)C(=O)C2=C1	4.16% (active)	12.6%	-7.8% (active)	45.4%	35.9%	28.5%	-67.6% (active)	11.3%	41.8%	33.8%
CC1(C)N=C(N)N=C(N)N1c1ccc(OCCCNC(=O)Nc2ccc(S(=O)(=O)F)cc2)c(Cl)c1	41.5%	8% (active)	57.6%	28.6%	24.5%	12.7%	29%	23.7%	16.2%	54.2%
C=CCn1cc(C=C2C(=O)N(C)C(=O)N(C)C2=O)c2ccccc21	106%	104%	78.7%	96.2%	98.2%	89.4%	94.9%	93.8%	94.8%	97.9%
O=C1C(Cl)=C(N2CCOCC2)C(=O)c2ccccc21	71.5%	116%	102%	116%	67%	71.9%	92%	105%	76.7%	118%
NC(=O)c1c(Br)n(C2OC(CO)C(O)C2O)c2ncnc(N)c12 (stereo not given)	3.75% (active)	16.3%	37.5%	53.9%	33.4%	-10.5% (active)	50.7%	8.21% (active)	1.47% (active)	-4.78% (active)
O=C1CNC(c2ccccc2)c2cc(Cl)ccc2N1 (stereo not given)	105%	80.4%	85.6%	96.6%	105%	99.3%	101%	93.4%	96.3%	116%
COC(=O)[C@@H](C)C[C@H](Cc1ccccc1)NC(=O)c1cccc([C@@H](C[C@H](C(C)C)N(C)C(=O)[C@@H](NC(=O)[C@H]2CCCCN2C)C(C)C)OC(C)=O)n1	10.6%	6.05% (active)	26.5%	18.5%	14.6%	28.7%	-50.6% (active)	29.1%	13.6%	67.2%
Nc1nc([Se])c2ncn(C3OC(CO)C(O)C3O)c2n1 (stereo not given)	85.6%	55.2%	96.7%	98%	94.6%	93.4%	92.2%	68.5%	10.1%	98.9%
O=C(O)CNC(=O)C(Cl)(Cl)Cl	96%	97.1%	85.1%	100%	84.8%	91.6%	99%	102%	99%	96.6%
CC(=O)O[C@H](C[C@H](C(C)C)N(C)C(=O)[C@@H](NC(=O)[C@H]1CCCN1C)C(C)C)c1nc(C(=O)N[C@@H](Cc2ccccc2)C[C@H](C)C(=O)O)c(C)s1	17.7%	2.64% (active)	50.5%	33.2%	5.53% (active)	19.2%	-19.2% (active)	39.3%	27.4%	61.9%
CC(=O)OCc1cc[c]([Hg][Cl])o1	5.8% (active)	46%	42.7%	45.2%	7.54% (active)	43.8%	42.6%	47.8%	-50.5% (active)	12.3%
Clc1ccc2nnnn2n1	24.7%	12.9%	80.3%	91.7%	34.4%	25.7%	30.2%	45.4%	16.3%	51.9%
O=C1Nc2ccccc2C2c3cccn3-c3ccccc3CN12 (stereo not given)	38%	11.3%	21.1%	73.4%	14.7%	48.6%	43.1%	35%	63%	66.6%
C=CC[Se]C(=O)c1ccccc1OC(C)=O	17.8%	14.4%	-65.1% (active)	-23.2% (active)	-44% (active)	-28.3% (active)	-35.7% (active)	-15.2% (active)	21.7%	4.12% (active)
COC(=O)[C@@H](C)C[C@H](Cc1ccccc1)NC(=O)c1csc([C@@H](C[C@H](C(C)C)N(C)C(=O)[C@H](C)NC(=O)[C@H]2CCCN2C)OC(C)=O)n1	57.7%	11.5%	30.7%	51%	24.8%	36.4%	22.3%	45.6%	38.4%	70.1%
CCCCN(CCCC)P(=O)(Oc1ccccc1)Oc1ccccc1	68.1%	39.1%	50.9%	60.1%	53.1%	38.6%	67%	60.1%	67.7%	94.1%
O=NN1CCCc2cccc(O)c21	27.2%	94.6%	21.8%	31%	21.9%	51.8%	19.9%	26.7%	23.9%	67.2%
CO[C@H]1CC[C@@]2(C)C(=CC[C@@H]3[C@@H]2CC[C@]2(C)C(=O)C(=O)C[C@@H]32)C1	103%	106%	103%	94.8%	104%	84.2%	99%	92.5%	92.5%	117%
COc1cc2c(cc1OCCCCCn1c(-c3ccco3)nc3ccccc31)N=C[C@@H]1CCCN1C2=O	7.84% (active)	1.38% (active)	-64.2% (active)	23.3%	8.03% (active)	17.5%	-17% (active)	-86.9% (active)	-31.6% (active)	-58.6% (active)
Nc1ccc(Cl)cc1	100%	97.5%	88.3%	103%	96.9%	86%	99.7%	101%	92.8%	109%
CSc1nc(Cl)cc(N2CC2)n1	100%	112%	110%	108%	110%	92.5%	105%	97.9%	111%	121%
CC(=O)OC[C@]1(C)C=C2C(=O)[C@](C)(O)C3(CC3)C(C)=C2[C@H]1O	-8.75% (active)	-12% (active)	-91.5% (active)	-16.5% (active)	1.39% (active)	-15.6% (active)	-62% (active)	-84.4% (active)	-30.3% (active)	-56% (active)
CN1CC(CNC(=O)OCc2ccccc2)CC2c3cccc4c3c(cn4C)CC21 (stereo not given)	8.29% (active)	5.34% (active)	20.6%	57.8%	13.6%	40%	-97.8% (active)	5.67% (active)	-37.4% (active)	-41.1% (active)
CC[C@H](C)[C@@H]([C@@H](CC(=O)N1CCC[C@H]1[C@H](OC)[C@@H](C)C(=O)N[C@H](C)[C@@H](O)c1ccccc1)OC)N(C)C(=O)[C@@H](NC(=O)[C@@H](NC)C(C)C)C(C)C	17.2%	3.65% (active)	39%	45.4%	6.43% (active)	29.1%	-37.6% (active)	47.3%	19.6%	63.5%
CC[CH2][Sn]([Cl])([Cl])[CH2]CC	83.1%	103%	55.9%	88.9%	39.2%	103%	86.4%	60%	27.6%	69.2%
O=C1CCC2(O)[C@@H]3Cc4ccc(O)c5c4[C@]2(CCN3Cc2ccoc2)C1O5 (stereo not given in full)	100%	102%	85.1%	101%	101%	44.2%	100%	109%	92.2%	115%
CC(=O)ONc1ccc([N+](=O)[O-])c(C(F)(F)F)c1	108%	108%	82.9%	107%	104%	95.4%	109%	96.8%	98.8%	110%
